# Experimental data reported in PubChem BioAssay (NCI).
# Values joined by “and” are separate entries in the source; they are usually repeats but may differ in a detail not shown here. Equal entries are not always repeated. About 83,000 compounds went through this panel and 20% of them were active in at least one assay; those are over-represented in the sample as a whole.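 Activity criterion: percent growth below 10, measured after cells in 96-well plates were exposed to a single compound concentration for 48 hours.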 Active and inactive are the calls of the source.
# Tests used:
# Assay in all cases: NCI-60 one-dose screen, 48 h (100 = growth as untreated, 0 = no growth, -100 = all killed)
# [1] = test system: DU-145 prostate
# [2] = test system: K-562 leukemia
# [3] = test system: MALME-3M melanoma
# [4] = test system: MDA-MB-231 breast
# [5] = test system: RXF 393 renal
# [6] = test system: SF-268 CNS
# [7] = test system: SF-295 CNS
# [8] = test system: SF-539 CNS
# [9] = test system: UACC-257 melanoma
# [10] = test system: M14 melanoma
# [11] = test system: HCT-15 colon
# [12] = test system: HT29 colon
# [13] = test system: SNB-75 CNS
# [14] = test system: SNB-19 CNS
# [15] = test system: U251 CNS
# [16] = test system: PC-3 prostate
# [17] = test system: SK-MEL-5 melanoma
# [18] = test system: LOX IMVI melanoma
# [19] = test system: SK-MEL-28 melanoma
# [20] = test system: SK-MEL-2 melanoma
smiles,measurement,setting,value
O=c1[nH]cc(F)c(=O)[nH]1,growth,[1]; 10 µM,57.4% (inactive) and 65.3% (inactive)
same,growth,[1]; 25 µM,35.5% (inactive)
same,growth,[1]; 50 µM,20.5% (inactive)
same,growth,[2]; 10 µM,64.6% (inactive) and 69.4% (inactive)
same,growth,[2]; 25 µM,42.3% (inactive)
same,growth,[2]; 50 µM,41.5% (inactive)
same,growth,[3]; 10 µM,53.1% (inactive) and 69.9% (inactive)
same,growth,[3]; 25 µM,58.2% (inactive)
same,growth,[3]; 50 µM,53.7% (inactive)
same,growth,[4]; 10 µM,96.2% (inactive) and 84.6% (inactive)
same,growth,[4]; 25 µM,78.1% (inactive)
same,growth,[4]; 50 µM,77.2% (inactive)
same,growth,[5]; 10 µM,63.4% (inactive) and 10.7% (inactive)
same,growth,[5]; 25 µM,34.3% (inactive)
same,growth,[5]; 50 µM,54.4% (inactive)
same,growth,[6]; 10 µM,81.3% (inactive) and 91.9% (inactive)
same,growth,[6]; 25 µM,59% (inactive)
same,growth,[6]; 50 µM,47.7% (inactive)
same,growth,[7]; 10 µM,77% (inactive) and 100% (inactive)
same,growth,[7]; 25 µM,69.1% (inactive)
same,growth,[7]; 50 µM,90.5% (inactive)
same,growth,[8]; 10 µM,-0.0094% (active) and -4.58% (active)
same,growth,[8]; 25 µM,-19.6% (active)
same,growth,[8]; 50 µM,22.8% (inactive)
same,growth,[9]; 10 µM,73.1% (inactive) and 22.6% (inactive)
same,growth,[9]; 25 µM,19.5% (inactive)
same,growth,[9]; 50 µM,53.5% (inactive)
same,growth,[10]; 10 µM,64% (inactive) and 28.9% (inactive)
same,growth,[10]; 50 µM,42.4% (inactive)
same,growth,[11]; 10 µM,48.1% (inactive) and 51.4% (inactive)
same,growth,[11]; 25 µM,26.5% (inactive)
same,growth,[11]; 50 µM,37.8% (inactive)
same,growth,[12]; 10 µM,43.6% (inactive) and 42.6% (inactive)
same,growth,[12]; 25 µM,27.1% (inactive)
same,growth,[12]; 50 µM,31.4% (inactive)
same,growth,[13]; 10 µM,73.5% (inactive) and 90.2% (inactive)
same,growth,[13]; 25 µM,65.9% (inactive)
same,growth,[13]; 50 µM,63.8% (inactive)
same,growth,[14]; 10 µM,75.7% (inactive) and 83.3% (inactive)
same,growth,[14]; 25 µM,65.9% (inactive)
same,growth,[14]; 50 µM,66.7% (inactive)
same,growth,[15]; 10 µM,74.7% (inactive) and 78.7% (inactive)
same,growth,[15]; 25 µM,50.3% (inactive)
same,growth,[15]; 50 µM,61.1% (inactive)
same,growth,[16]; 10 µM,73.6% (inactive) and 75.1% (inactive)
same,growth,[16]; 25 µM,58.2% (inactive)
same,growth,[16]; 50 µM,64.8% (inactive)
same,growth,[17]; 10 µM,45.5% (inactive) and -28.2% (active)
same,growth,[17]; 25 µM,33.7% (inactive)
same,growth,[17]; 50 µM,59.5% (inactive)
same,growth,[18]; 10 µM,41.7% (inactive) and 51% (inactive)
same,growth,[18]; 25 µM,30.4% (inactive)
same,growth,[18]; 50 µM,35.7% (inactive)
same,growth,[19]; 10 µM,62.2% (inactive)
same,growth,[19]; 50 µM,50.9% (inactive)
same,growth,[20]; 10 µM,71.4% (inactive) and 106% (inactive)
same,growth,[20]; 25 µM,95.5% (inactive)
same,growth,[20]; 50 µM,73% (inactive)
CN1CCN(c2ccc3nc(-c4ccc5nc(-c6ccc(O)cc6)[nH]c5c4)[nH]c3c2)CC1,growth,[1]; 10 µM,84.5% (inactive)
same,growth,[2]; 10 µM,50.2% (inactive)
same,growth,[3]; 10 µM,37.9% (inactive)
same,growth,[4]; 10 µM,121% (inactive)
same,growth,[5]; 10 µM,37.3% (inactive)
same,growth,[6]; 10 µM,82.9% (inactive)
same,growth,[7]; 10 µM,96.3% (inactive)
same,growth,[8]; 10 µM,77% (inactive)
same,growth,[9]; 10 µM,113% (inactive)
same,growth,[11]; 10 µM,94.3% (inactive)
same,growth,[12]; 10 µM,82.1% (inactive)
same,growth,[13]; 10 µM,54.9% (inactive)
same,growth,[14]; 10 µM,106% (inactive)
same,growth,[15]; 10 µM,87.5% (inactive)
same,growth,[16]; 10 µM,69.7% (inactive)
same,growth,[17]; 10 µM,-19.3% (active)
same,growth,[18]; 10 µM,93.9% (inactive)
same,growth,[20]; 10 µM,108% (inactive)
N#C/C(=C1C=C/C(=N\O)C(Cl)=C\1)c1ccccc1,growth,[1]; 10 µM,40.2% (inactive)
same,growth,[2]; 10 µM,20.9% (inactive)
same,growth,[3]; 10 µM,58.7% (inactive)
same,growth,[4]; 10 µM,20.6% (inactive)
same,growth,[5]; 10 µM,43.9% (inactive)
same,growth,[6]; 10 µM,27% (inactive)
same,growth,[7]; 10 µM,-32.2% (active)
same,growth,[8]; 10 µM,2.46% (active)
same,growth,[10]; 10 µM,46% (inactive)
same,growth,[11]; 10 µM,22.2% (inactive)
same,growth,[12]; 10 µM,23% (inactive)
same,growth,[13]; 10 µM,59.4% (inactive)
same,growth,[14]; 10 µM,80.5% (inactive)
same,growth,[16]; 10 µM,14.5% (inactive)
same,growth,[17]; 10 µM,46.8% (inactive)
same,growth,[18]; 10 µM,1.14% (active)
same,growth,[19]; 10 µM,68.9% (inactive)
Nc1ccc2cc(Br)c3ccccc3c2c1,growth,[1]; 10 µM,61.8% (inactive)
same,growth,[2]; 10 µM,31.7% (inactive)
same,growth,[3]; 10 µM,97.8% (inactive)
same,growth,[5]; 10 µM,4.19% (active)
same,growth,[6]; 10 µM,68.9% (inactive)
same,growth,[7]; 10 µM,21% (inactive)
same,growth,[8]; 10 µM,47.9% (inactive)
same,growth,[9]; 10 µM,90.1% (inactive)
same,growth,[10]; 10 µM,78.5% (inactive)
same,growth,[11]; 10 µM,33.2% (inactive)
same,growth,[12]; 10 µM,87.9% (inactive)
same,growth,[13]; 10 µM,50% (inactive)
same,growth,[14]; 10 µM,56.3% (inactive)
same,growth,[15]; 10 µM,65.6% (inactive)
same,growth,[16]; 10 µM,65.2% (inactive)
same,growth,[17]; 10 µM,75.3% (inactive)
same,growth,[19]; 10 µM,80.8% (inactive)
same,growth,[20]; 10 µM,103% (inactive)
Cc1cnc(/C=N\NC(N)=S)c2cccc(N)c12,growth,[1]; 10 µM,-15.6% (active)
same,growth,[2]; 10 µM,30.6% (inactive)
same,growth,[4]; 10 µM,34.2% (inactive)
same,growth,[6]; 10 µM,2.26% (active)
same,growth,[7]; 10 µM,-29.9% (active)
same,growth,[8]; 10 µM,-47.9% (active)
same,growth,[9]; 10 µM,-30.6% (active)
same,growth,[10]; 10 µM,-24.7% (active)
same,growth,[11]; 10 µM,24.9% (inactive)
same,growth,[12]; 10 µM,35.8% (inactive)
same,growth,[13]; 10 µM,-2.85% (active)
same,growth,[14]; 10 µM,24% (inactive)
same,growth,[15]; 10 µM,25% (inactive)
same,growth,[16]; 10 µM,29% (inactive)
same,growth,[17]; 10 µM,54.8% (inactive)
same,growth,[18]; 10 µM,6.91% (active)
same,growth,[19]; 10 µM,34.5% (inactive)
same,growth,[20]; 10 µM,-6.16% (active)
